Reference: PubChem BioAssay (Tox21)
Results filed as inconclusive are left out. Activity calls are given as the source filed them. The call rests on the fitted dose curve; in most records, active means well fitted inhibition curve with a large enough effect in the repeat runs; inconclusive means weak or mixed curves; inactive means flat fitted curve, though single readings scatter.

Target: Luciferin 4-monooxygenase (Photinus pyralis) (UniProt P08659)
Assay: qHTS assay to identify small molecule inhibitors of firefly luciferase (AID 1224835); further: nearly all actives have a fitted effect of over 25% in size
Settings: purified P. pyralis luciferase, luminescence inhibition; series mostly up to 115 µM; activity change, negative = inhibition: at the top concentration
From the text: U.S. Tox21 Program National Center for Advancing Translational Sciences [NCATS] NIH Chemical Genomics Center [NCGC] U.S. Environmental Protection Agency [EPA] National Institutes of Environmental Health Sciences [NIEHS] National Toxicology Program [NTP] U.S. Food and Drug Administration [FDA] Tox21 Assay Overview: Firefly (Photinus pyralis) luciferase is one of the most commonly used transcriptional reporters. Firefly luciferase reporter-gene assays are generally considered one of the most sensitive assay types (Wood, 1995; Wood, 1998). However, it was initially observed, in 1991, by Thompson et al., that compounds that resemble the substrates of firefly luciferase (FLuc) can act as competitive inhibitors of the enzyme, and that these compounds, upon interaction with luciferase in the cell, can actually stabilize the protein and increase its half-life. Previous profiling work by other groups to determine the prevalence of compounds that affect FLuc enzymatic activity (PubChem AID 411) identified that ~3% of the MLSMR library (then at ~72K) inhibited FLuc. […] Thus the Tox21 10K library is profiled for activity against FLuc using a biochemical assay of purified FLuc and KM concentrations of FLuc substrates (D-luciferin and ATP).
These assay plates were then treated with 23nL of compound or DMSO using a Kalypsys pin tool, which allows for delivery of a 6-point interplate titration of each compound to the assay plate (quantitative HTS.) 1 uL of firefly luciferase mix (containing 50 mM Tris acetate, pH 7.6, 0.04 uM P. pyralis luciferase, 0.01% Tween, 0.05% BSA and dH2O) was then delivered by FRD to each well. Luciferase activity was then measured using a ViewLux CCD imager.
On the % scale 0 is the no-effect control and ±100 the full control effect.

Luciferin 4-monooxygenase (Photinus pyralis), sequence (P08659 whole entry, looked up): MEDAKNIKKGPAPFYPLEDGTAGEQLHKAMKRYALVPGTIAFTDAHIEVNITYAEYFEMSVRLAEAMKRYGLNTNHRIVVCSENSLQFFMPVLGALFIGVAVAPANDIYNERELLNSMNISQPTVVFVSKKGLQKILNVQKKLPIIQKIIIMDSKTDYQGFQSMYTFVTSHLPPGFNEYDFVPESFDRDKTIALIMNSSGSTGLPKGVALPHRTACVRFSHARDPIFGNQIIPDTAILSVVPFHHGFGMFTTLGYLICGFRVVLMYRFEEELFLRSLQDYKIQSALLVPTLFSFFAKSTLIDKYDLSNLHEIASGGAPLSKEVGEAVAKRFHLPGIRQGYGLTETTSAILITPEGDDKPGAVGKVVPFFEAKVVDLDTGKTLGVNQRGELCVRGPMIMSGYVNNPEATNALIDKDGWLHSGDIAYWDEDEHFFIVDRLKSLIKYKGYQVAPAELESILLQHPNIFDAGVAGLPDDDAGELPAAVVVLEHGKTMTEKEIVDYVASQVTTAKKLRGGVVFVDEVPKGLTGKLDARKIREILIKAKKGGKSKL

Row | Structure (SMILES) | Potency | activity change, negative = inhibition
1 | [Cl][Dy]([Cl])[Cl] | 28.3 µM (active) | –
2 | O=C(Nc1ccc([N+](=O)[O-])cc1)Nc1ccc([N+](=O)[O-])cc1 (tested in a mixture with another compound) | – | -4.16% [at 52.9 µM] (inactive)
3 | Nc1cccnc1N | – | -0.913% (inactive)
4 | CN(C)CCOc1ccc(/C(=C(/CCCl)c2ccccc2)c2ccccc2)cc1 | – | 2.16% (inactive)
5 | CC(C)(c1ccc(Oc2ccc(N)cc2)cc1)c1ccc(Oc2ccc(N)cc2)cc1 | 22.4 µM (active) | –
6 | CN1CCN(CCCN2c3ccccc3Sc3ccc(C(F)(F)F)cc32)CC1 | – | 3.04% [at 52.9 µM] (inactive)
7 | CCC(C)(C)c1ccc(CC(C)CN2C[C@@H](C)O[C@@H](C)C2)cc1 (stereo not given in full) | – | 2.32% [at 52.9 µM] (inactive)
8 | O=[N+]([O-])c1ccc(O)c2ncccc12 | – | 1.07% [at 52.9 µM] (inactive)
9 | COC(=O)c1ccc([N+](=O)[O-])cc1 | – | -1.07% (inactive)
10 | CCC(O)CO (stereo not given) | – | 2.7% (inactive)
11 | Cc1cc(F)ccc1-c1cc(N2CC[C@@H](O)[C@H]2CO)ncc1N(C)C(=O)C(C)(C)c1cc(C(F)(F)F)cc(C(F)(F)F)c1 | – | 1.58% (inactive)
12 | CO[Si](OC)(c1ccccc1)c1ccccc1 | – | 3.06% (inactive)
13 | C=C1CC[C@H]2O[C@]2(C)CC[C@@H]2[C@@H]1CC2(C)C | – | -1.45% (inactive)
14 | C/C=C/C(=O)C1=C(C)C=CCC1(C)C | – | -3.49% (inactive)
15 | C/C(=N\[Si](C)(C)C)O[Si](C)(C)C | – | 3.03% (inactive)
16 | O=C1OC(=O)c2cc(-c3ccc4c(c3)C(=O)OC4=O)ccc21 | – | -9.23% (inactive)
17 | O=C1c2ccccc2C(=O)c2c(Cl)cccc21 | – | -3.33% [at 52.9 µM] (inactive)
18 | Cc1ccc(C2OC[C@@H]3OC(c4ccc(C)cc4)O[C@H]([C@H](O)CO)[C@@H]3O2)cc1 (stereo not given in full) | – | -0.479% (inactive)
19 | Clc1cccc(Cl)n1 | – | 3.33% (inactive)
20 | CC(=O)CC(N)=O | – | 1.94% (inactive)

Row | Structure (SMILES) | Potency | activity change, negative = inhibition
21 | Nc1ccc2c(S(=O)(=O)O)cccc2c1S(=O)(=O)O | – | -9.36% [at 52.9 µM] (inactive)
22 | CCc1cccc(C)c1N(C(=O)C(=O)O)C(C)COC (stereo not given) | – | -3.18% (inactive)
23 | CC(CC(C)(C)C)CC(C)(C)CC(C)(C)C (stereo not given) | – | -1.92% [at 52.9 µM] (inactive)
24 | CN(C[C@@H](CC[N+]12CCC(C3CCCCC3)(CC1)CC2)c1ccc(Cl)c(Cl)c1)C(=O)c1cc(C(F)(F)F)cc(C(F)(F)F)c1 | – | -6.55% (inactive)
25 | O=C1OC(O)C(C(Cl)Cl)=C1Cl (stereo not given) | – | 5.19% (inactive)
26 | CC(C)(C)c1ccc(OC2CCCCC2O)cc1 (stereo not given) | 31.7 µM (active) | –
27 | CC(C)=NNC(N)=S | – | -5.58% (inactive)
28 | C/C=C/C(=O)OCC(C)C | – | 6.84% (inactive)
29 | CC(C)c1ccc2sc3ccccc3c(=O)c2c1 | 1.59 µM (active) | –
30 | CCCCCCCCCCCCS(=O)(=O)Cl | – | -13.9% [at 23.6 µM] (inactive)
31 | CCn1c2ccccc2c2ccccc21 | – | -9.49% (inactive)
32 | COc1cc(/C=C/C(=O)CC(=O)/C=C/c2ccc(O)c(OC)c2)ccc1O | 28.4 µM (active) | –
33 | COc1cc(OC)nc(NC(=O)NS(=O)(=O)Nc2ccccc2C(=O)N(C)C)n1 | – | -11.1% (inactive)
34 | c1ccc(-c2ccc(C(c3ccccc3)n3ccnc3)cc2)cc1 (stereo not given) | – | -5.66% [at 52.9 µM] (inactive)
35 | Nc1ccc(F)c([N+](=O)[O-])c1 | – | -1.57% (inactive)
36 | O=C1CCCCCCCCCCCCCC1 | – | 2.63% (inactive)
37 | COc1cc([C@@H]2c3cc4c(cc3[C@@H](O[C@@H]3O[C@@H]5CO[C@@H](C)O[C@H]5[C@H](O)[C@H]3O)[C@H]3COC(=O)[C@H]23)OCO4)cc(OC)c1O | – | 1.06% (inactive)
38 | Cc1cc(Br)ccc1NC(=O)CCl | – | 3.21% (inactive)
39 | O=C(Nc1ccccc1)c1cc(Cl)ccc1O | 3.99 µM (active) | –
40 | CC(c1cc(C(C)(C)C)cc(C(C)(C)C)c1O)c1cc(C(C)(C)C)cc(C(C)(C)C)c1O | – | 1.33% (inactive)
